Source: PubChem BioAssay (NCATS)
Records with an inconclusive call do not appear. A number with no mark means an inactive call. Active and inactive are the calls of the source. The call rests on the fitted dose curve; in most records, active means well fitted inhibition curve with a large enough effect; inconclusive means small, poorly fitted or top-dose-only effect; inactive means flat fitted curve, though single readings scatter.

Target: Phospholipid hydroperoxide glutathione peroxidase GPX4 (Homo sapiens) (UniProt P36969)
Sequence (P36969 whole entry, looked up): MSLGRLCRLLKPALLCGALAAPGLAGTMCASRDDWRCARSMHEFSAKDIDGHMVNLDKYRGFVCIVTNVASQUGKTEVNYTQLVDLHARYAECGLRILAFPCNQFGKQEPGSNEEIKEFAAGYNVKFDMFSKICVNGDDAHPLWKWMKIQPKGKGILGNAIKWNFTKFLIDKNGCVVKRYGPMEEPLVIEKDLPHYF
Assay: Primary qHTS Assay for Inhibitors of Recombinant Selenoprotein Glutathione Peroxidase 4 (GPX4) (AID 1845192); further: nearly all actives have a fitted effect of over 65% in size
Details: recombinant GPX4, GR-coupled NADPH fluorescence, 15 min; series mostly up to 50 µM; activity change, negative = inhibition: at the top concentration
Summary of the method: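 NADPH consumption, followed by fluorescence at 340/450 nm between 0 and 15 min, reports GPX4 activity via coupled glutathione reductase (100 nM). Enzyme 200 nM was pre-exposed to compound 30 min; 0.5 mM cumene hydroperoxide and 1 mM GSH served as substrates.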
On the % scale 0 is the no-effect control and ±100 the full control effect; potency means the concentration at half of the fitted maximal effect.

Compound | activity change, negative = inhibition | Potency | outcome
COC(=O)N1CCN(C(=O)Cc2ccc(Cl)c(Cl)c2)[C@@H](CN2CCCC2)C1 | 7.56% | – | –
COc1cc2c(cc1OC)[C@@]13CCN4CC5=CCO[C@H]6CC(=O)N2[C@H]1[C@H]6[C@H]5C[C@H]43 | – | inactive | –
C[C@H]1O[C@@H](O[C@H]2C[C@@H](O)[C@]3(CO)C4C(CC[C@]3(O)C2)[C@@]2(O)CC[C@H](C3=CC(=O)OC3)[C@@]2(C)C[C@H]4O)[C@@H](O)[C@@H](O)[C@H]1O (some centres undefined) | – | – | inactive [at 15.3 µM]
COc1c(C(C)C)cc2c(c1O)[C@@]1(C(=O)O)CCCC(C)(C)C1CC2 (some centres undefined) | -17.5% [at 27.8 µM] | – | –
CC(CCc1ccc(O)cc1)O[C@@H]1O[C@H](CO[C@H]2OC[C@](O)(CO)[C@H]2O)[C@@H](O)[C@H](O)[C@H]1O (some centres undefined) | 1.04% [at 27.8 µM] | – | –
CC(=O)OC1CC(O)C(C)(C)C2CC(OC(C)=O)C3(C)C(CCC4(C)C(c5ccoc5)C(=O)C5OC543)C12C (centres undefined) | -0.681% [at 27.8 µM] | – | –
N#CC(OC1OC(COC2OC(CO)C(O)C(O)C2O)C(O)C(O)C1O)c1ccccc1 (centres undefined) | -8.58% [at 27.8 µM] | – | –
COC(=O)[C@@]12C(=O)C(C)C(=O)[C@]1(C)C(C)=C[C@H]1[C@]3(C=O)CC[C@H](OC(C)=O)C(C)(C)[C@H]3CC[C@@]12C (some centres undefined) | -18.1% [at 27.8 µM] | – | –
CN(C(=O)Cc1ccccc1)C(CN1CCCC1)c1ccccc1 (centres undefined) | 1.95% | – | –
CCN1CC2(COC)C3[C@@H](OC)C4C1C3(C1C[C@]3(O)[C@H](OC(=O)c5ccccc5)C1[C@]4(OC(C)=O)[C@@H](O)[C@@H]3OC)[C@H](OC)C[C@H]2O (some centres undefined) | 0.81% | – | –
CC1C/C=C/C(O)C(O)CC/C=C/c2cc(O)cc(O)c2C(=O)O1 (centres undefined) | 3.43% [at 27.8 µM] | – | –
CCC1NC(=O)C2C(Cl)C(Cl)CN2C(=O)C(C(C)O)NC(=O)CC(c2ccccc2)NC(=O)C(CO)NC1=O (centres undefined) | -7.3% [at 15.3 µM] | – | –
CCN1C[C@]2(COC)[C@H](O)C[C@H](OC)[C@]34[C@@H]5C[C@]6(O)[C@H](OC(=O)c7ccccc7)[C@@H]5[C@@](O)([C@H]([C@H](OC)[C@H]23)[C@@H]14)[C@@H](O)[C@@H]6OC | -1.99% [at 27.8 µM] | – | –
COc1cc(C(=O)O[C@H]2[C@@H]3C=CO[C@@H](O[C@@H]4O[C@H](CO)[C@@H](O)[C@H](O)[C@H]4O)[C@@H]3[C@@]3(CO)O[C@@H]23)ccc1O | – | – | inactive [at 27.8 µM]
C=CC(C)(O)CC/C=C(\C)C(=O)O[C@H]1[C@H](O)[C@@H](CO)O[C@@H](OC(=O)[C@]23CCC(C)(C)CC2C2=CCC4[C@@]5(C)CC[C@H](O[C@@H]6O[C@H](CO[C@@H]7OC[C@H](O)[C@H](O)[C@H]7O[C@@H]7OC[C@@H](O)[C@H](O)[C@H]7O)[C@@H](O)[C@H](O)[C@H]6O)C(C)(C)C5CC[C@@]4(C)[C@]2(C)CC3)[C@@H]1OC1OC(C)C(O[C@@H]2OC[C@@H](O)[C@H](O[C@@H]3OC[C@@H](O)[C@H](O)[C@H]3O)[C@H]2O)C(O)C1O (some centres undefined) | 0.212% [at 9.73 µM] | – | –
Cc1ccccc1-n1c(CF)nc2ccc(N)cc2c1=O | – | 17.8 µM (active) | –
CN(C)CCc1c[nH]c2ccc(CN3CCN(C)S3(=O)=O)cc12 | -3.75% | – | –
CC(=O)O[C@H]1C[C@@H](OC(C)=O)C(C)(C)C2C[C@@H](O)[C@]3(C)C(CC[C@@]4(C)[C@H](C5=CC(=O)OC5O)C[C@H]5O[C@]543)[C@]21C (some centres undefined) | -19.2% [at 27.8 µM] | – | –
CC1=CC2/C=C(\C)CCC(O)C3OC(C)(C)OC3CC(=O)OC23C(=O)NC(CC(C)C)C3C1C (centres undefined) | -32.7% [at 27.8 µM] | – | –
CCCN1CCO[C@H]2c3cc(O)ccc3OC[C@@H]21 | – | – | inactive

Compound | activity change, negative = inhibition | Potency | outcome
CN1C(=O)c2ccccc2NC(=O)[C@]12O[C@@H]2c1ccccc1 | -12% | – | –
Cc1cccc(NC(=O)N[C@@H]2N=C(c3ccccc3)c3ccccc3N(C)C2=O)c1 | -6.01% | – | –
C[C@@]1(C(=O)O)CC[C@]2(C)CC[C@]3(C)C4=CC(=O)c5cc(O)c(O)cc5[C@]4(C)CC[C@@]3(C)[C@@H]2C1 | -1.18% [at 27.8 µM] | – | –
CN1C(=O)c2ccccc2NC(=O)C1Cc1ccccc1 (centres undefined) | -11.1% | – | –
CC[C@H](C)[C@H]1O[C@]2(C=C[C@@H]1C)C[C@@H]1C[C@@H](C/C=C(\C)[C@@H](O[C@H]3C[C@H](OC)[C@@H](O[C@H]4C[C@H](OC)[C@@H](O)[C@H](C)O4)[C@H](C)O3)[C@@H](C)/C=C/C=C3\CO[C@@H]4[C@H](O)C(C)=C[C@@H](C(=O)O1)[C@]34O)O2 | – | 5.01 µM (active) | –
Cc1c(Cl)cccc1S(=O)(=O)Nc1nc(CC(=O)N2CCN(C)CC2)cs1 | 1.74% | – | –
COC1CC(O[C@H]2CC[C@]3(C=O)C4CC[C@]5(C)[C@@H](C6=CC(=O)OC6)CC[C@]5(O)[C@@H]4CC[C@]3(O)C2)OC(C)C1O[C@@H]1O[C@H](CO)[C@@H](O)[C@H](O)[C@H]1O (some centres undefined) | – | – | inactive [at 15.3 µM]
O=C1C2CC=CCC2C(=O)N1SC(Cl)(Cl)Cl (centres undefined) | – | 14.1 µM (active) | –
CCc1[nH]c2ccc(OC)cc2c1CCN(C)C | 6.92% | – | –
COC(=O)C1(C)CCC(O)C2(C)c3cc(O)c(C(C)C)cc3C(O)C(OC(C)=O)C12 (centres undefined) | -5.1% [at 27.8 µM] | – | –
COCC1OC(=O)c2coc3c2C1(C)C1=C(C3=O)C2CCC(=O)C2(C)CC1O (centres undefined) | – | – | inactive [at 27.8 µM]
CN[C@H]1[C@H](O)[C@H](O[C@@H]2[C@@H](O)[C@H](O[C@H]3O[C@H]([C@H](C)O)[C@@H](O)[C@H](O)[C@H]3N)[C@@H](N)C[C@H]2N)OC[C@@]1(C)O | 5.74% | – | –
CC(C)(O)[C@H]1O[C@H]2CC[C@@]3(C)[C@@](O)(CC[C@H]4Cc5c([nH]c6ccccc56)[C@@]43C)C2=CC1=O | -14.7% [at 27.8 µM] | – | –
C=C[C@H]1CN2CC[C@H]1C[C@@H]2[C@@H](O)c1ccnc2ccccc12 | – | inactive | –
Cc1cn(C[C@H](N)C(=O)O)c(=O)n(Cc2cc(-c3ccccc3)sc2C(=O)O)c1=O | 12% | – | –
COC1CC(OC2CCC3(C)C(CCC4C3CCC3(C)C(C5=CC(=O)OC5)C(OC(C)=O)CC43O)C2)OC(C)C1OC1OC(CO)C(O)C(O)C1O (centres undefined) | 1.67% [at 15.3 µM] | – | –
C[C@@](O)(COc1ccc(C#N)cc1)C(=O)Nc1ccc(C#N)c(C(F)(F)F)c1 | 3.4% | – | –
C[C@@H]1C(=O)O[C@H]2[C@H](O)[C@@]34[C@@H]5OC(=O)[C@@]3(O[C@@H]3OC(=O)[C@@H](O)[C@@]34[C@H](C(C)(C)C)[C@H]5O)[C@@]12O | 1.95% [at 27.8 µM] | – | –
COC1CC(=O)C23C(=O)NC(CC(C)C)C2C(C)=C(C)C(OO)C3/C=C(\C)CCC(O)C1O (centres undefined) | – | – | inactive [at 27.8 µM]
